This note sets out measurements from PubChem BioAssay AID2018 (Sanford-Burnham Center for Chemical Genomics, 2009).

Hit rate of the full screen: of about 1,200 compounds, about 600 (50%) were called active. So high a share suggests a set chosen from earlier hits. Some of the results follow. Results with a measured potency or affinity are listed apart. Values without a mark were called inactive. No stated cut-off is given here; in the data, active means inhibition above about 42%; inactive means the rest.

In this assay the target is SUMO-conjugating enzyme UBC9 (Homo sapiens) (UniProt P63279). Put plainly: SUMOylation inhibitor hit validation, confirmation, SUMOylation inhibitor project, biochemical, AlphaScreen (AID 2018). As to conditions: AlphaScreen in vitro SUMOylation assay; at 35 µM; hits give high values.
Chain of SUMO-conjugating enzyme UBC9 (Homo sapiens) (P63279 whole entry, looked up): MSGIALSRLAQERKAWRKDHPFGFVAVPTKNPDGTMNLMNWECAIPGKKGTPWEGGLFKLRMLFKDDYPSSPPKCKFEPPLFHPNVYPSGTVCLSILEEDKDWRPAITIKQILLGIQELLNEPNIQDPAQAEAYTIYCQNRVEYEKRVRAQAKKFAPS
For `O=C(/C=C/c1ccco1)Nc1cccc2cccnc12`, the inhibition was 6.6%. Regarding `Cc1[nH][nH]c(=O)c1C(c1ccc(-c2ccc(Cl)c(Cl)c2)o1)c1c(C)[nH][nH]c1=O`, the inhibition is 45.9% (active). In the case of `O=C(/C=C\c1ccco1)c1ccc(NC(=O)c2ccco2)cc1`, the inhibition is 56.4% (active). For `Cc1ncc(CO)c(/C=N/NC(=O)c2cc(O)c(O)c(O)c2)c1O`, the inhibition is 99.6% (active). With `O=c1c2cc(N3CCOCC3)ccc2[nH]c(=S)n1CC1CCCO1` (centres undefined), the inhibition was -2.6%. `O=C1CCN(c2ncccc2[N+](=O)[O-])CC1`: the inhibition was -9.6%. With `CCOC(=O)N1CCN(C2=C(NS(=O)(=O)c3ccc(C)cc3)C(=O)c3ccccc3C2=O)CC1`, the inhibition was 85.2% (active). As to `OCCNC(=S)Nc1ccc2nsnc2c1`, the inhibition is 54.8% (active). For the compound `CCOC(=O)N1CCN(C(=O)c2cccn3c(=O)c4cc(Br)ccc4nc23)CC1`, the inhibition is 4.2%.

Consider `CC1(OC(=O)c2cccs2)C(=O)C=C2C=C3CCCN3C=C2C1=O` (centres undefined), for which the inhibition is 83.7% (active). Regarding `COc1ccc2c(c1)-c1nc(/N=C/c3ccc(O)cc3)sc1CC2`, the inhibition is 30.9%.

In the case of `Cc1ccccc1S(=O)(=O)Nc1nc2ccccc2nc1N1CCc2ccccc2C1`, the inhibition is -43.2%. For the compound `O=C(O)c1cc(Cl)c(Cl)cc1C(=O)Nc1cccc2ncccc12`, the inhibition is 9.9%. With `CC1=NN(c2ccc(F)cc2)C(=O)C1C(c1cccc(O)c1)c1c(C)[nH]n(-c2ccc(F)cc2)c1=O` (centres undefined) the figure was 89.4% (active); with `O=C(Nc1cccc(N=Cc2cc(Br)cc(Br)c2O)c1)c1ccco1`, 24.9%; with `CC(C)N1C(=O)CC(Nc2cccc3cccc(N)c23)C1=O` (centres undefined), 0.8%. With `CN(C)c1ccc(NC(=O)CSc2nnc(-c3ccco3)c(-c3ccco3)n2)cc1` the figure was 46.4% (active). With `CC(C)C(=O)Nc1cccc(C(=O)NCc2ccc3c(c2)OCO3)c1` the figure was 13.6%. Turning to `Cc1cccc(N(C)C(=O)c2cc3c(=O)[nH]c4ccc(C)cc4c3s2)c1`, the inhibition was 37.8%. Regarding `O=C(NC1(O)C(=O)c2ccccc2C1=O)c1ccc(C(F)(F)F)cc1`, the inhibition is 101% (active). As for `O=[N+]([O-])c1cc(CN2CCN(c3cccc(C(F)(F)F)c3)CC2)c2cccnc2c1O`, the inhibition is 64.3% (active).

Consider `COCCn1c(-c2cccs2)csc1=Nc1cccnc1`, for which the inhibition is 12.7%. As to `COC(=O)c1ccccc1-c1ccc(C(c2c(C)[nH][nH]c2=O)c2c(C)[nH][nH]c2=O)o1`, the inhibition was 88.2% (active).

Turning to `COC(=O)c1c(C)oc(C)c1S(=O)(=O)NC(C)(C)C`, the inhibition is 15%. `CCN(CC)C(=O)COc1ccc2oc(-c3ccco3)cc(=O)c2c1`: the inhibition is -1.1%.

On to `C[n+]1cccc2ccc3c(c21)OC(N)=C(C#N)C3c1ccccc1` (centres undefined), for which the inhibition was -6.6%. For the compound `CCCC(=O)NC(=S)Nc1cccc2c(O)cccc12`, the inhibition is 10.1%. Regarding `COc1ccc2c(c1)Cc1sc(NC(=O)c3ccccc3)nc1-2`, the inhibition is 34.5%.

In the case of `CC(=O)Nc1ccc(S(=O)(=O)Nc2cccn(Cc3ccc(C)cc3)c2=O)cc1`, the inhibition was 1.7%. As to `Cn1nccc1NC(=O)Nc1cccc(Cl)c1`, the inhibition was 10.6%. For the compound `CCOCCCNC1=C(Cl)C(=O)c2ccccc2C1=O`, the inhibition was 90.1% (active). With `COc1ccc(CC2=C(O)c3ccccc3C(=O)C2=O)cc1`, the inhibition was 19.6%. Consider `Cc1cc(C)c(S(=O)(=O)NCC23C=CC(O2)C2C(=O)N(c4ccccc4)C(=O)C23)c(C)c1` (centres undefined), for which the inhibition was -6.4%. With `CCCNC(=O)c1ccc2c(=O)c(O)c(-c3ccsc3)[nH]c2c1` the figure was 16.3%. On to `CC(Nc1cccc2ccccc12)C(=O)N/N=C/c1ccccn1` (centres undefined), for which the inhibition was -4.4%. In the case of `O=C(N/N=C/c1cc(Cl)cc([N+](=O)[O-])c1O)c1ccccc1NS(=O)(=O)c1cccs1`, the inhibition is 101% (active). Regarding `Cc1cccc(-c2n[nH]c(=S)n2/N=C/C=C/c2ccco2)c1`, the inhibition was 37.5%.

Regarding `CC(=O)NC1C(=O)N(CCN2CCOCC2)c2ccc(Br)cc21` (centres undefined), the inhibition was 99% (active). As for `COc1ccccc1C1Nc2cccc3cccc(c23)N1`, the inhibition was 77.6% (active). The figure for `Nc1ccc2oc(-c3cccs3)nc2c1` is -13.9%.

Turning to `N#CC1=C(N)Oc2n[nH]c(-c3cccs3)c2C1c1ccoc1` (centres undefined), the inhibition was 24.4%.

Take `Oc1oc(-c2ccccc2)nc1C=Nc1cccc2ccccc12`: the inhibition was -77.5%.

On to `Cc1[nH][nH]c(=O)c1C(c1c(C)[nH][nH]c1=O)c1cn(Cc2cccc3ccccc23)c2ccccc12`, for which the inhibition is 32.5%. With `N#Cc1c(-c2ccco2)cc(-c2cccnc2)nc1N`, the inhibition is 26.7%.

As for `CCOC(=O)C(CCCCOc1ccc([N+](=O)[O-])cc1)C(=O)OCC`, the inhibition is -21.9%. For `CC(=O)NC(=S)Nc1ccc(NC(=S)NC(=O)/C=C/c2ccco2)cc1`, the inhibition is 7.8%. For `COc1ccc(O)c(C(c2c(C)[nH][nH]c2=O)c2c(C)[nH][nH]c2=O)c1`, the inhibition was 17.7%.

As to `Cc1ccc(C2Nc3cccc4cccc(c34)N2)s1`, the inhibition was 71.9% (active). On to `COc1ccc(NCc2cc3ccccc3[nH]c2=O)cc1`, for which the inhibition was 46.4% (active). Take `O=C1C2C3C=CC(C3)C2C(=O)N1CNc1ccc(O)cc1` (centres undefined): the inhibition is 92.9% (active). On to `O=C1CC(c2ccco2)CC(O)=C1C=Nc1cc(Cl)ccc1O` (centres undefined), for which the inhibition is 54.5% (active). Regarding `Nc1c(C(=O)Nc2ccc(F)cc2)sc2nc(-c3ccco3)ccc12`, the inhibition was 35.1%.

Regarding `CC1OC(Nc2cccc3ccccc23)C(O)C(O)C1O` (centres undefined), the inhibition is 38.7%. Consider `O=C1C(NS(=O)(=O)c2cccs2)=C(N2CCN(c3cccc(C(F)(F)F)c3)CC2)C(=O)c2ccccc21`, for which the inhibition is 88.2% (active). For `Cc1ccc(S(=O)(=O)C(C#N)c2nc3ccccc3nc2N2CCCC2)cc1C` (centres undefined), the inhibition is 45.8% (active).

As for `Cc1ccc(NC(=S)Nc2cccc3ccccc23)cc1F`, the inhibition was 3.1%. As for `CC(=O)N1C(=S)NC(=O)/C1=C1/C(=O)N(CC(=O)Nc2cccc(C)c2)c2ccccc21`, the inhibition was 12.6%. With `Cc1[nH][nH]c(=O)c1C(c1ccc(-c2ccccc2C(=O)O)o1)c1c(C)[nH][nH]c1=O` the figure was 66.6% (active); with `Cc1ccc(C)c(NC(=S)Nc2cccc3cnccc23)c1`, 16.2%; with `Clc1ccc(C2=CSC3=Nc4cccc5cccc(c45)N23)cc1`, 101% (active). For the compound `COc1ccc2cc3c(N)nn(C(=O)Cc4ccc(Cl)cc4)c3nc2c1`, the inhibition was 19.7%. As for `Oc1cccc(C=NCc2ccccc2)c1O`, the inhibition was 51.5% (active). The figure for `O=S(=O)(Nc1ccc(O)c2ccccc12)c1cccs1` is 51.7% (active). Regarding `CC(C)(C)c1ccc(C(=O)NNc2cc(N3CCOCC3)nc(N3CCOCC3)n2)cc1`, the inhibition is 23.5%. On to `Cc1cc(C)cc(NC(=S)Nc2cccc3cnccc23)c1`, for which the inhibition is 31.7%. As to `Cc1oc(-c2ccc(F)cc2)cc1-c1nn2c(-c3ccoc3C)nnc2s1`, the inhibition was 22.7%.

As to `CN(C)c1cccc2c(S(=O)(=O)N3CCCC3)cccc12`, the inhibition is -26.8%.

As for `COc1cc(/C=N/NC(=O)c2cc(-c3ccco3)nc3ccccc23)cc(OC)c1O`, the inhibition was 55.1% (active). For the compound `Cc1ccc(O)c(CNc2cccc3cccnc23)c1`, the inhibition was 49.6% (active). For the compound `CNS(=O)(=O)c1ccc2nc(NC(=O)/C=C/c3ccco3)sc2c1`, the inhibition is 16.2%.

In the case of `C=CCN(CC=C)c1nc2ccccc2nc1C(C#N)C(=O)OC(C)C` (centres undefined), the inhibition is -10.3%. The figure for `O=C(CC1CS(=O)(=O)CC1CC(=O)Oc1ccccc1F)Oc1ccccc1F` (centres undefined) is 102% (active); for `CCOc1ccccc1CNc1ccc(O)cc1` it is 45.3% (active); for `Cc1nc2c3cc(F)ccc3n(Cc3ccc(F)cc3)c2s1` it is 20.7%. With `Cc1cc(C)cc(Oc2coc3c(CN(C)C)c(O)ccc3c2=O)c1` the figure was 10.6%; with `O=C(c1cccc2cccc(O)c12)N1CCCCC1`, 14.8%. On to `Cn1c(C(=O)NCC2CCCO2)cc2c(=O)n3ccccc3nc21` (centres undefined), for which the inhibition was -2.8%.

Turning to `Cc1ccc(NC(=O)CN2C(=O)S/C(=C/c3ccc(-c4cc(C(=O)O)ccc4C)o3)C2=O)cc1C`, the inhibition was 101% (active). The figure for `O=C(CCCN1C(=O)/C(=C/c2ccco2)SC1=S)Nc1ccccc1C(=O)O` is 76.9% (active); for `COc1ccc(Cn2c(C)c(C)c(C#N)c2NC(=O)Nc2ccc(F)cc2)cc1` it is -26.7%.

Turning to `CCc1ccc(S(=O)(=O)Nc2ccc(O)c3ccccc23)cc1`, the inhibition is 38.3%. For the compound `Cc1cc(/C=N/n2c(COc3ccccc3C)nc3ccccc3c2=O)c(O)c([N+](=O)[O-])c1`, the inhibition is 102% (active). For `COc1ccc(C(c2c(C)[nH]n(-c3ccccc3)c2=O)c2c(C)[nH]n(-c3ccccc3)c2=O)cc1OC`, the inhibition was 101% (active). With `CC1=NN(c2ccccc2)C(=O)/C1=C\c1ccc(Br)s1` the figure was 75% (active); with `COc1cc2cc(NC(C)=O)cc(NCc3ccccc3)c2cc1OC`, 50.6% (active).

On to `O=c1c(-c2c(O)cc(O)c3c(=O)cc(-c4ccc(O)cc4)oc23)c(-c2ccc(O)cc2)oc2cc(O)cc(O)c12`, for which the inhibition was 99.8% (active).

With `CC(C)c1ccc(NC(=O)C[n+]2ccn(C3=C([O-])c4ccccc4C3=O)c2)cc1`, the inhibition is 61.2% (active). As to `Cc1cc(=O)n2[nH]c(N)c(N=Nc3ccccc3F)c2n1`, the inhibition was 12.9%. For `CCOC(=O)COc1nc(-c2ccco2)cc(-c2ccco2)c1C#N`, the inhibition was -28.4%.

Take `Cc1nnc(N/N=C\c2ccc(-c3ccccc3[N+](=O)[O-])o2)n1N`: the inhibition is -4.6%. `c1cc(Nc2ncnc3sc4c(c23)CCC4)ccn1`: the inhibition was 12.9%.

Regarding `CCCCCCC(C)OC(=O)c1ccccc1C(=O)O` (centres undefined), the inhibition is 10.7%. As for `COc1ccc2ccc3c(c2c1)N=C[C@]1(O3)N(C)c2ccccc2C1(C)C`, the inhibition is 27.7%.

Take `O=C(NCCc1csc(-c2ccccc2)n1)c1c(F)cccc1Cl`: the inhibition was -8.6%.
